According to the supplement of paper PMC12632987:
The full ranking holds about 4,500 sequences; the median of “median log2 fold change of GCK-ALFA target abundance (FLAG IP / Myc IP barcode read proportion)” is about 0.078, and the lowest 2% start at about -0.6. This is one part of a sample in which the lowest values are shown more often than they occur.

B1: GBRAP_52_6056 (protein)
chain: MEARIEALARAIAAAIAAGDLDAALALLREAIATLTPEEIRRTLQLAARLVAGLGEEAHERFVELLDEAHELMIEAGISEEEADIIVGDAEAALARAVAA
B2: GBRAP_117_2594 (protein)
chain: SATLEEVRKRVEELVERIRKALEEMKTLSEEERKRLREELLEEATKEVKEMLKLTDAETVEEFFAEALADLSPEERVEAYIIFEEALADAEDELKEEEEA
B3: GBRAP_128_3594 (protein)
chain: SVEEVRAYVREALAAMKEADAETRREIADALMERLLTLSDEEQRAAFETIEELLPELSAEDLDILADALREHRPRFSPEGANLAADVEVEALNEREELEE
B4: GBRAP_80_6786 (protein)
chain: MEEEIEKLIEEIEKKNPEVAKIIKEIVELLKEIGVPLEIIKEIVEVFLDALSLPKETQLKIAKEVLEEAKELSEYKDEFSPEDIGRMVLAEALTLVELAK
B5: GBRAP_83_6928 (protein)
chain: KEKIVVAANDDNIDEAFEAAIDLQKNEGYEVDVEVIITKEGFPKLKKAFEKMAKAGWNGTLDILAVGATKEEVEKLKAELEAIAKKYGVNVKINVTQVEP
B6: GBRAP_160_4685 (protein)
chain: SEKVEEAEEFLEEEFAEVVELFDEVTREELAAFVRVAFGEIILELEELGLLTDEVAEVIDEEEERIVDAILNDPNITKEEFAALLEEAAEEIVEELEEEA
B7: GBRAP_184_5239 (protein)
chain: MVLERTIKAENEEELREKMKEVMEEAEKKGAKVRLLIEVEKLTREKAETLAEMIKEMAAKGLLELVGVVSSEPISEEIVDLLVEAADEAGVKLVIAEPEI
B8: GBRAP_52_6331 (protein)
chain: SHEEVEKMAEELYKAIVAGKEEEAKKLAEEMVETLSSEEILEAARIVAERVAKEGDEVKVRAAEVFEYLAELVEEKRGDERTAAEILGIYATTLYAAEQA
B9: GBRAP_11_2762 (protein)
chain: MKEKYERLAELAERAAELVDRLLAEGVDDAELLAELERLLRELREETKKIGDKALEKDVEIAEELFRALQADPANAEAYARELRAQLRVLAGQYLLLAEE
B10: GBRAP_35_5533 (protein)
chain: NSDEEIAEMLLNTMEALVDALPDVSPEQQLALARHLIRLAEDFLELKTKSAELIKRLIEVLERAIELIKKSSLPPEQQEELIRELEELRERAKELLKEVE
B11: GBRAP_128_3242 (protein)
chain: SQEELLEEAKKLIEEIVKADVETAKKLTEKLIELLKKLNDEAREEVAEYLEKELEKLSAEKLEAVADTLRENRPKLDPYTAALVAGVEIDALELALEKEE
B12: GBRAP_128_3244 (protein)
chain: SQEELLEEAKKLVDEIVEADVEEAKELTKKLIELMKKLNKESREEVADYLIEKLKELSAEKLEAVADTLRENRPKLDDYTAALVAGVEIEALELALEQEE
B13: GBRAP_184_5275 (protein)
chain: KVIHVDIVAETGEEAIKEVKKAAEKAKKEGAKLKINILLENSSVEETIKLFELLKKLKEEGIIEDAVVGIENEKTEEEIDTLLKAADEAGVKLVLAISDE
B14: GBRAP_80_6828 (protein)
chain: AEKELEAVIKELAEVDPEIAKLVEEAIEIAKELGVPLEVLLRFAKAILELAKVDKEKALELVKELLEELKKAKEEGNRDEAIALLYDAESEALLAVEELE
B15: GBRAP_52_6260 (protein)
chain: MRERLRALVEEILELVKAGRLEEARALATELAETFNEEELEIFIEEAAELARRSSKEEVEDLIRMAELVAEALEEAGRPEELVSLFEARVYGAIYETEKR
B16: GBRAP_160_4430 (protein)
chain: AEKLEKAKKEIDALFAEALEMMKGQTAEQRIVVLRVTEGEVKLELEELGLLTDEVDAVIDATFAAIIAHVAAHPDITDAELAALLDAAAATIKAELDKAA
B17: GBRAP_83_6937 (protein)
chain: KEKITVVANDDNIEKSFEIAEDLHKEEGYEVDIDVIITKESIEKLLKEVEKLFKKGVNADLHISLLGVTEEEAEELKKKLEEMAKKYGVNANITVEAIEL
B18: GBRAP_125_3133 (protein)
chain: MTEEILEDLAIVARALGFSDDDVEEAVEIARKHGVKGTLYAIMLALGYEEVADLVEKITEEEAIEVLREVAARIREDPSLTPEEVVALIKELLKEKIAKK
B19: GBRAP_125_3132 (protein)
chain: HMEEILENLAIVAKALGLSDDDVEEAVKIAEKHGVKGTMYAILAALGYDEVADLVEKITEEEAIEVVKEVAEKIKKDPSLTPEEVVELIKKLLKEKIAAK
B20: GBRAP_125_3134 (protein)
chain: GMAEDLEDLAIVARALGFSDDDVAEAVAIAAKHGFKGTLYAIMAALGYDEVADLVEKITEEEAIEVIREVAAEIRADPSLTPEEVVELIKKRLEEVIAKK
B21: GBRAP_52_5954 (protein)
chain: AAARIQAQVDRLAALVRAGDLDAARALARELAETLDEEELRAFAAAVAAAVAAAPADELDAAFRLAEIVADELEREGRDEELAGDLLAAAAAALYAKEQA
B22: GBRAP_52_5929 (protein)
chain: MREEARELAERVLEAAEAGDEERLRELLREIVEELDDEEIELVIDELAELTIERGPEYYDLFADIMDLLEDEVEKAGRDVERVQYAIARAAGRMYDALQA
B23: GBRAP_137_3627 (protein)
chain: ATVTIELRRYEDVVEITITLDDPEKAEAAAELVEDVAHEEGALAVSIELEEDGTLVVEVWVPRDKAEALLARLVERLTTELGATVVIRDLDTGEVRVVTP
B24: GBRAP_184_5122 (protein)
chain: DVVHRAVEGEKAEELIAASRAVVEEAAAAGKRLHLSVFAKNMSVEEIIEVIKAMGELKARYPQVSVTVDVLDELSEEEIDKVLKAADEAGVRVVIAIPEE
B25: GBRAP_11_2857 (protein)
chain: KKEKLKEAAELARKAAEALEKLLKEGVDDKELQKKIEELLKKLLELVKEYGDPDLIKLAEIALENFQKAKKDPKNAEKYIKEALAAVRVLEGNLLLEIDE
B26: GBRAP_9_7127 (protein)
chain: KKELVEKLKEVVEEMIEDISKVVPEVTEEMKEEFLKKVEELEKEALEDESLTPEEIKEKFKELVEEIKEEVKKIVDEELKKLVEAIALTALEEIDEIVEE
B27: GBRAP_52_6037 (protein)
chain: MREKMREKAEEIVKLVLEGKLEEAEKLIRELVETLSEEELLLLGEELARIAREAPEEELDAILEAAFILADELIEGGYEEVLADEIEARVTRAAVERLER
B28: GBRAP_11_2679 (protein)
chain: KKEQLKKIAEIAKELAEAIEKLLKEGVDNEKLLKEIKKLLKELKELAEKYADEGLKTLAEIAAELFEEALANPENAEHYLELLLAAVRVLLANVEEEIDE
B29: GBRAP_52_6366 (protein)
chain: DLEEAVKLLREAVKAVLEGKEEEAEKILKEIVENFSEETILEAARRLAEELLEKSLEEAEAFLEAAIMLADILEEAGKSEVVGDEIEAIAARTLMEIRER

Target: GABARAP, O95166
Sequence (O95166 whole entry, the tested form may be a part): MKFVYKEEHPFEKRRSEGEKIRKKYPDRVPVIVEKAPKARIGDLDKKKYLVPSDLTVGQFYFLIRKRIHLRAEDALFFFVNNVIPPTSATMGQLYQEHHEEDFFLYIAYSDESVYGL
Test: median log2 fold change of GCK-ALFA target abundance (FLAG IP / Myc IP barcode read proportion) (log2 ratio); each designed protein is fused to an ALFA-tag nanobody in HEK293 cells to bring the named protein to FLAG-tagged glucokinase (GCK); Myc marks an untargeted standard; higher = target protein stabilised (more abundant)
Settings: target protein: 3xFLAG-MCP-GCK-ALFA reporter; HEK293 landing pad (RPLP)
How it was run: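 An ALFA-nanobody-fused binder library was recombined into HEK293 landing-pad cells and induced with 2 μg mL^−1 doxycycline. Cells were transfected with a plasmid expressing a FLAG-tagged target and a Myc-tagged standard. After 48 h, lysates underwent anti-FLAG and anti-Myc immunoprecipitation, and circular RNA barcodes were reverse transcribed, amplified and sequenced. Target abundance is the per-binder median log2 ratio of FLAG to Myc barcode read proportions. Barcodes needed ≥10^−7 proportion in both replicates, binders ≥3 barcodes per replicate, and a 10^−6 pseudocount was added; the two replicates were pooled.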

Row | Binder | median log2 fold change
1 | B1 | -0.851
2 | B2 | 0.152
3 | B3 | -0.0656
4 | B4 | -0.00858
5 | B5 | 0.0213
6 | B6 | -0.679
7 | B7 | 0.163
8 | B8 | 0.372
9 | B9 | 0.183
10 | B10 | -0.115
11 | B11 | -0.0414
12 | B12 | -0.658
13 | B13 | -0.234
14 | B14 | 0.0224
15 | B15 | -0.0461
16 | B16 | 0.0561
17 | B17 | 0.224
18 | B18 | -0.744
19 | B19 | -0.0148
20 | B20 | -0.575
21 | B21 | -0.0538
22 | B22 | -0.453
23 | B23 | -0.0361
24 | B24 | 0.0426
25 | B25 | 0.0648
26 | B26 | 0.275
27 | B27 | -0.655
28 | B28 | -0.169
29 | B29 | -0.214
